# Results from PubChem BioAssay AID1037 (National Center for Advancing Translational Sciences (NCATS), 2008).
# The source made the active and inactive calls. The call rests on the fitted dose curve.
# Experiment: NSCLC 2 Cell Viability Secondary Assay for qHTS Assay for Epigenetic Modulators
# Conditions: NSCLC 2 viability, MTS absorbance, 4 days
# Description: NIH Molecular Libraries Screening Centers Network [MLSCN] NIH Chemical Genomics Center [NCGC] MLSCN Grant: 1 X01 MH079860-01 Assay Provider: Elisabeth D. Martinez, University of Texas SW Medical Center NCGC Assay Overview: This secondary assay characterizes selected actives identified in the qHTS of the Locus Derepression (LDR) assay (PubChem AID 597). The LDR assay detects the derepression of a GFP reporter that is stably integrated in a region of the genome of murine c127i mammary cells that is presumably silenced. Compounds that cause derepression of the locus to express GFP are identified by enumerating GFP positive cells using a laser-scanning microplate cytometer. […] NSCLC 2 cell viability was measured using Cell Titer 96 AQueous One (Promega), an assay which detects the ability of metabolically active cells to reduce a tetrazolium salt substrate (MTS), into a soluble formazan product that can be measured by colorimetry.
# NCGC Assay Protocol Summary NSCLC 2 cells were plated in 96-well flat bottom tissue culture dishes (Corning) and grown overnight at 37 C and 5% CO2, then treated with compounds, incubated 4 days, and assayed for viability using the Cell Titer 96 AQueous One kit (Promega) according to the manufacturer's protocol. Absorbance at 490 nm and 650 nm (reference) was measured by a Spectra Max (Molecular Devices). […]
smiles,measurement,value
CN1CSC(=S)N(C)C1,outcome,inactive
